Results filed as inconclusive are left out. The source made the active and inactive calls. Unless noted, calls follow the shape of the dose curve; as a rule, active = well fitted curve in the direction sought with a large enough effect in the repeat runs; inconclusive = weak or mixed curves; inactive = no such curve, though single readings can be large; an effect the other way counts as inactive or inconclusive.
How the values were obtained:
[1] = qHTS assay to identify small molecule agonists of the peroxisome proliferator-activated receptor delta (PPARd) signaling pathway - cell viability counter screen (AID 743211); also: % is scaled to controls: 0 for no effect and ±100 for the full control effect; nearly all actives have a fitted effect of over 55% in size
Procedure, shortened: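 Following 5 h plating at 37 C and 5% CO2, PPARd UAS-bla HEK293H cells took up test compounds for 17 h. Viability was quantified by luminescence 30 min after CellTiter-Glo addition at room temperature.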

[2] = biological target: Peroxisome proliferator-activated receptor delta (Homo sapiens) (UniProt Q03181); assay: qHTS assay to identify small molecule agonists of the peroxisome proliferator-activated receptor delta (PPARd) signaling pathway (AID 743212; calls by dose curve; also: % is scaled to controls: 0 for no effect and ±100 for the full control effect)
Peroxisome proliferator-activated receptor delta (Homo sapiens), sequence (Q03181 whole entry, looked up): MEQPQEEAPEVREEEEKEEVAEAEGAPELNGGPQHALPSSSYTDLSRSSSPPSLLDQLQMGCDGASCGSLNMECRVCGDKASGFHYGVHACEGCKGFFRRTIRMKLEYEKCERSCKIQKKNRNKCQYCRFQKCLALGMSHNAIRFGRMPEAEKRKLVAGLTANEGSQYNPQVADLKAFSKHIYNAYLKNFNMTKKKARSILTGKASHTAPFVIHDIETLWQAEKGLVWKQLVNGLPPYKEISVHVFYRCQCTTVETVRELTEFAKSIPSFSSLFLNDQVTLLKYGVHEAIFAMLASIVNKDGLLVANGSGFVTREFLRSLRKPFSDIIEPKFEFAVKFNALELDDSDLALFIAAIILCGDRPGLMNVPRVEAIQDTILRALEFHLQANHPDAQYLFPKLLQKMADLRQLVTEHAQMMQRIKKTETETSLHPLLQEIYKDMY
Procedure, shortened: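 Beta-lactamase reporter readout: a ratiometric FRET signal from the LiveBLAzer substrate after 2 h at room temperature. Compound exposure at 37 °C in PPARδ-bla HEK293H cells driven by an upstream activator sequence.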

[3] = qHTS assay to identify small molecule antagonists of the peroxisome proliferator-activated receptor delta (PPARd) signaling pathway - cell viability counter screen (AID 743213); also: % is scaled to controls: 0 for no effect and ±100 for the full control effect; nearly all actives have a fitted effect of over 50% in size
Procedure, shortened: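 CellTiter-Glo was added to PPARd-bla HEK293H wells following 17 h compound treatment in the presence of 300 nM L165041. Luminescence was recorded after 30 min at room temperature.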

[4] = biological target: Bile acid receptor (Homo sapiens) (UniProt Q96RI1); assay: qHTS assay to identify small molecule antagonists of the farnesoid-X-receptor (FXR) signaling pathway (AID 743217; active = well fitted inhibition curve with a large enough effect in the signal ratio in the repeat runs, not every such curve was filed as active; the % refers to the signal ratio; also: % is scaled to controls: 0 for no effect and ±100 for the full control effect)
Bile acid receptor (Homo sapiens), sequence (Q96RI1 whole entry, looked up): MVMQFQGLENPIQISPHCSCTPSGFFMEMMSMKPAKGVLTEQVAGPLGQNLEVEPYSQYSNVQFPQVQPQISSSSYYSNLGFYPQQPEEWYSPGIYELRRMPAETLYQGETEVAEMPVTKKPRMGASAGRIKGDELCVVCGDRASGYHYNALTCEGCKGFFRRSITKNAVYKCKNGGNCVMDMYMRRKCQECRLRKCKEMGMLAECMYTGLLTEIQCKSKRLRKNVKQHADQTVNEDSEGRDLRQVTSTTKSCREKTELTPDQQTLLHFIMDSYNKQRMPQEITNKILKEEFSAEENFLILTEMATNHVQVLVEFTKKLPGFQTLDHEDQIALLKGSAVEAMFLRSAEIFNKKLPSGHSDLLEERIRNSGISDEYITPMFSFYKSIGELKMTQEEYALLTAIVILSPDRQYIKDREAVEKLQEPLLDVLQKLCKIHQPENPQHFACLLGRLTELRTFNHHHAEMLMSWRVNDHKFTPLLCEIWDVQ
Procedure, shortened: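 Read-out: beta-lactamase FRET fluorescence (LiveBLAzer B/G substrate, 2 h, room temperature) in GeneBLAzer FXR-UAS-bla HEK 293T cells. Compounds were co-dosed with 50 uM chenodeoxycholic acid (final) and incubated 16 h at 37 °C.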

[5] = qHTS assay to identify small molecule agonists of the farnesoid-X-receptor (FXR) signaling pathway - cell viability counter screen (AID 743218); also: % is scaled to controls: 0 for no effect and ±100 for the full control effect; nearly all actives have a fitted effect of over 45% in size
Procedure, shortened: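 Luminescence from CellTiter-Glo, read after 30 min at RT, reports viability of GeneBLAzer FXR-UAS-bla HEK 293T cells treated 16 h with compounds in the wells used for the beta-lactamase reporter.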

[6] = biological target: Bile acid receptor (Homo sapiens) (UniProt Q96RI1); assay: qHTS assay to identify small molecule agonists of the farnesoid-X-receptor (FXR) signaling pathway (AID 743220; active = well fitted activation curve with a large enough effect in the signal ratio in the repeat runs, not every such curve was filed as active; the % refers to the signal ratio; also: % is scaled to controls: 0 for no effect and ±100 for the full control effect)
Procedure, shortened: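 FXR-UAS-bla HEK 293T cells carrying a UAS-driven beta-lactamase reporter were plated for 5 h at 37C/5% CO2, then exposed to DMSO-dissolved Tox21 10K compounds for 16 h at 37C. A LiveBLAzer B/G FRET substrate was loaded for 2 h at room temperature before fluorescence reading.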

[7] = qHTS assay to identify small molecule antagonists of the farnesoid-X-receptor (FXR) signaling pathway - cell viability counter screen (AID 743221; active = well fitted cell-killing curve with a large enough effect in the repeat runs, not every such curve was filed as active; also: % is scaled to controls: 0 for no effect and ±100 for the full control effect; nearly all actives have a fitted effect of over 50% in size)
Procedure, shortened: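 Compound effects on cell number were measured as CellTiter-Glo luminescence in HEK 293T cells expressing FXR-UAS-bla, after 16 h at 37 C with 50 uM CDCA (final).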

[8] = biological target: Vitamin D3 receptor (Homo sapiens) (UniProt P11473); assay: qHTS assay to identify small molecule agonists of the vitamin D receptor (VDR) signaling pathway (AID 743222; calls by dose curve; also: % is scaled to controls: 0 for no effect and ±100 for the full control effect)
Vitamin D3 receptor (Homo sapiens), sequence (P11473 whole entry, looked up): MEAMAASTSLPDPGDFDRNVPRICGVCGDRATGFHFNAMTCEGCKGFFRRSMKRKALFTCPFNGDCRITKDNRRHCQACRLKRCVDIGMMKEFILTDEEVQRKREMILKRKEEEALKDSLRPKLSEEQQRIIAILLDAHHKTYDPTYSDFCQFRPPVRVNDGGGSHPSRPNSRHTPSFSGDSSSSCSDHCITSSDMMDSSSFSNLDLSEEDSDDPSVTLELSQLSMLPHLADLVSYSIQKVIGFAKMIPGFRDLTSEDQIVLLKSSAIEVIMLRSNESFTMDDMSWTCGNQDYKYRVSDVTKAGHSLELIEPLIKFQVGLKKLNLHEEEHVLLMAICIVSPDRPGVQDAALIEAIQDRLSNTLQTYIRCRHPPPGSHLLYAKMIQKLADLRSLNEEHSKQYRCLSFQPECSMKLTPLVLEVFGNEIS
Procedure, shortened: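 Beta-lactamase reporter readout (LiveBLAzer B/G FRET, 2 h RT) in VDR-bla cells after 16 h compound treatment at 37C, 5% CO2; cells pre-incubated 4 h before pin transfer of DMSO solutions.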

[9] = biological target: Vitamin D3 receptor (Homo sapiens) (UniProt P11473); assay: qHTS assay to identify small molecule antagonists of the vitamin D receptor (VDR) signaling pathway (AID 743223; active = well fitted inhibition curve with a large enough effect in the signal ratio in the repeat runs, not every such curve was filed as active; the % refers to the signal ratio; also: % is scaled to controls: 0 for no effect and ±100 for the full control effect)
Procedure, shortened: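 Beta-lactamase activity in VDR-bla cells is measured by FRET substrate fluorescence (2 h, room temperature) after cells spend 16 h at 37C with test compound and 3 nM final 1alpha,25-dihydroxyvitamin D3.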

[10] = qHTS assay to identify small molecule agonists of the vitamin D receptor (VDR) signaling pathway - cell viability counter screen (AID 743224); also: series mostly up to about 63 µM; % is scaled to controls: 0 for no effect and ±100 for the full control effect; nearly all actives have a fitted effect of over 50% in size
Procedure, shortened: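 Cytotoxicity counter screen: VDR-bla cells, 16 h compound exposure at 37C, 5% CO2; CellTiter-Glo luminescence, 30 min RT, same wells as bla read.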

[11] = qHTS assay to identify small molecule antagonists of the vitamin D receptor (VDR) signaling pathway - cell viability counter screen (AID 743225); also: % is scaled to controls: 0 for no effect and ±100 for the full control effect; nearly all actives have a fitted effect of over 50% in size
Procedure, shortened: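 In this counter screen, VDR-bla HEK 293T cells receive test compound plus 3 nM final calcitriol for 16 h at 37C. Room-temperature steps of 2 h with the beta-lactamase substrate, then 30 min with CellTiter-Glo, precede the luminescence read.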

[12] = qHTS assay to identify small molecule agonists of the NFkB signaling pathway (AID 1159509; active = well fitted curve in the direction sought with a large enough effect in the signal ratio in the repeat runs, not every such curve was filed as active; the % refers to the signal ratio)
Procedure, shortened: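 Agonist activity was read as beta-lactamase-driven FRET change (460 and 530 nm emission, 405 nm excitation) following 1.5 hr substrate loading at room temperature. Beforehand, ME-180 NFkB-bla reporter cells were treated with compounds for 5 hr at 37 C.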

[13] = qHTS assay to identify small molecule agonists of the NFkB signaling pathway - cell viability counter screen (AID 1159515; calls by dose curve; also: series mostly up to about 61 µM; % is scaled to controls: 0 for no effect and ±100 for the full control effect; nearly all actives have a fitted effect of over 55% in size)
Procedure, shortened: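 ME-180 NFkB-bla cells, 2,000/well; overnight attach; compound 5 hr, 37 C/5% CO2; LiveBLAzer substrate 1.5 hr RT; then CellTiter-Glo in same wells, 30 min RT, luminescence read.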

[14] = qHTS assay to identify small molecule agonists of the endoplasmic reticulum stress response signaling pathway (AID 1159516; active = well fitted activation curve with a large enough effect in the signal ratio in the repeat runs, not every such curve was filed as active; the % refers to the signal ratio; also: % is scaled to controls: 0 for no effect and ±100 for the full control effect)
Procedure, shortened: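 HeLa ESRE-bla reporter line; cpd 5 h, 37 C/5% CO2; LiveBLAzer B/G FRET substrate 2 h RT; ex 405, em 460/530 nm.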

[15] = qHTS assay to identify small molecule agonists of the endoplasmic reticulum stress response signaling pathway - cell viability counter screen (AID 1159517; calls by dose curve)
Procedure, shortened: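 ESRE-bla HeLa cells (1,500/well) were plated overnight at 37 C and exposed to compounds for 5 hr. After the 2 hr beta-lactamase substrate read, CellTiter-Glo went into the same wells, and luminescence was read after 30 min at room temperature.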

[16] = qHTS assay to identify small molecule antagonists of the retinoid-related orphan receptor gamma (ROR-gamma) signaling pathway - cell viability counter screen (AID 1159520)
Procedure, shortened: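 Cytotoxicity was read from cellular ATP (CellTiter-Glo luminescence) after 16 hr at 37 C with 1 uM doxycycline induction. The inducer was added 2 hr after compound transfer to Tet-on ROR gamma CHO cells.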

[17] = biological target: Nuclear receptor ROR-gamma (Homo sapiens) (UniProt P51449); assay: qHTS assay to identify small molecule antagonists of the retinoid-related orphan receptor gamma (ROR-gamma) signaling pathway (AID 1159521)
Procedure, shortened: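 Screening format: cell-based luciferase reporter in CHO cells with doxycycline-inducible RORγ. Compound pre-exposure lasts 2 h, doxycycline is 1 uM final, induction runs 16 h at 37 C, and ONE-Glo luminescence is read.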

[18] = qHTS assay to identify small molecule agonists of the AP-1 signaling pathway - cell viability counter screen (AID 1159525; calls by dose curve; also: nearly all actives have a fitted effect of over 55% in size)
Procedure, shortened: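 Intracellular ATP by Cell Titer Glo luminescence (30 min, RT) in the same ME-180 AP-1-bla wells after the 5 h compound exposure at 37 °C. Normalised to tetra n-octyl ammonium bromide and DMSO controls.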

[19] = qHTS assay to identify small molecule agonists of the AP-1 signaling pathway (AID 1159526; calls by dose curve; also: % is scaled to controls: 0 for no effect and ±100 for the full control effect)
[20] = biological target: Peroxisome proliferator-activated receptor delta (Homo sapiens) (UniProt Q03181); assay: qHTS assay to identify small molecule antagonists of the peroxisome proliferator-activated receptor delta (PPARd) signaling pathway (AID 743215; active = well fitted inhibition curve with a large enough effect in the signal ratio in the repeat runs, not every such curve was filed as active; the % refers to the signal ratio)
Procedure, shortened: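 HEK293H GeneBLAzer PPARd UAS-bla reporter cells; cpd + L165041 300 nM final, 17 h 37 C; LiveBLAzer B/G FRET substrate 2 h RT; fluorescence intensity read-out. Antagonist mode.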

NC(=O)NC(=O)Cc1ccccc1
inactive: outcome [1] | outcome [2] | outcome [3] | outcome [4] | Potency [5] | outcome [6] | outcome [7] | outcome [8] | outcome [9] | outcome [10] | outcome [11] | outcome [12] | outcome [13] | outcome [14] | outcome [15] | outcome [16] | outcome [17] | outcome [18] | outcome [19]

CNC(=O)C(c1ccccc1)c1ccccc1
inactive: outcome [1] | outcome [2] | outcome [6] | outcome [7] | outcome [8] | outcome [9] | outcome [10] | outcome [11] | outcome [12] | outcome [13] | outcome [14] | outcome [15] | outcome [16] | outcome [17] | outcome [18] | outcome [19]

CCCCCCCCCCCCOC(C)=O
inactive: outcome [1] | outcome [2] | outcome [3] | outcome [20] | outcome [7] | outcome [9] | outcome [12] | outcome [13] | outcome [14] | outcome [15] | outcome [16] | outcome [17] | outcome [18] | outcome [19]

CC(C)(c1ccc(Oc2ccc3c(c2)C(=O)OC3=O)cc1)c1ccc(Oc2ccc3c(c2)C(=O)OC3=O)cc1
inactive: outcome [1] | outcome [3] | outcome [20] | outcome [7] | outcome [8] | outcome [10] | outcome [11] | outcome [12] | outcome [13] | outcome [14] | outcome [15] | outcome [16] | outcome [17] | outcome [18] | outcome [19]

OC(CCN1CCCCC1)(c1ccccc1)c1ccccc1
inactive: outcome [1] | outcome [3] | Potency [5] | outcome [7] | outcome [11] | outcome [12] | outcome [13] | outcome [14] | outcome [15] | outcome [16] | outcome [17] | outcome [18] | outcome [19]

C[C@H](CCC(=O)NCC(=O)O)[C@H]1CC[C@H]2[C@@H]3[C@H](O)C[C@@H]4C[C@H](O)CC[C@]4(C)[C@H]3C[C@H](O)[C@]12C
inactive: outcome [1] | outcome [3] | outcome [4] | Potency [5] | outcome [6] | outcome [7] | outcome [8] | outcome [9] | outcome [10] | outcome [12] | outcome [13] | outcome [14] | outcome [15] | outcome [16] | outcome [17] | outcome [18] | outcome [19]

CCOC(=O)CC(CC(=O)OCC)(OC(C)=O)C(=O)OCC
inactive: outcome [1] | outcome [3] | outcome [4] | Potency [5] | outcome [7] | outcome [8] | outcome [9] | outcome [10] | outcome [11] | outcome [12] | outcome [13] | outcome [14] | outcome [15] | outcome [16] | outcome [17] | outcome [18] | outcome [19]

C[C@H](CCC(=O)O)[C@H]1CC[C@H]2[C@@H]3[C@H](O)C[C@@H]4C[C@H](O)CC[C@]4(C)[C@H]3C[C@H](O)[C@]12C
inactive: outcome [1] | outcome [3] | outcome [4] | outcome [6] | outcome [7] | outcome [10] | outcome [11] | outcome [12] | outcome [13] | outcome [14] | outcome [15] | outcome [16] | outcome [17] | outcome [18] | outcome [19]

C[Si]1(C)N[Si](C)(C)N[Si](C)(C)N1
inactive: outcome [3] | Potency [5] | outcome [7] | outcome [12] | outcome [13] | outcome [14] | outcome [15] | outcome [16] | outcome [17] | outcome [18] | outcome [19]

O=c1[nH]c(=O)c2ccccc2o1
inactive: outcome [1] | outcome [3] | outcome [4] | Potency [5] | outcome [6] | outcome [7] | outcome [10] | outcome [11] | outcome [12] | outcome [13] | outcome [14] | outcome [15] | outcome [16] | outcome [18] | outcome [19]

NCCc1ccn[nH]1
inactive: outcome [1] | outcome [2] | outcome [3] | outcome [20] | Potency [5] | outcome [7] | outcome [10] | outcome [11] | outcome [12] | outcome [13] | outcome [14] | outcome [15] | outcome [16] | outcome [18] | outcome [19]

F[Si-2](F)(F)(F)(F)F
inactive: outcome [1] | outcome [2] | outcome [3] | outcome [20] | Potency [5] | outcome [6] | outcome [7] | outcome [8] | outcome [9] | outcome [11] | outcome [12] | outcome [13] | outcome [14] | outcome [15] | outcome [16] | outcome [18] | outcome [19]

CC(Cl)COP(=O)(OCC(C)Cl)OCC(C)Cl (stereo not drawn)
inactive: outcome [1] | outcome [2] | outcome [3] | outcome [20] | Potency [5] | outcome [7] | outcome [8] | outcome [9] | outcome [10] | outcome [11] | outcome [12] | outcome [13] | outcome [14] | outcome [15] | outcome [16] | outcome [18] | outcome [19]

O=c1[nH]c(=O)c2[nH]c(=O)[nH]c2[nH]1
inactive: activity change, negative = cytotoxicity [1] 7.12% [at 13.2 µM] | activation [2] 2.22% [at 13.2 µM] | viability change, negative = cytotoxic [3] -1.61% [at 13.7 µM] | ratio activity, negative = inhibition [20] -0.0973% [at 13.7 µM] | viability change, negative = cytotoxic [5] 18.5% [at 13.2 µM] | activity change, negative = cytotoxicity [7] 0.395% [at 13.2 µM] | viability change, negative = cytotoxic [11] 18.1% [at 6.95 µM] | activation [12] -0.0901% [at 6.95 µM] | activity, negative = cytotoxic [13] 1.31% [at 6.95 µM] | activation [14] -2.27% [at 6.95 µM] | activity change, negative = cytotoxicity [15] -24.3% [at 6.95 µM] | activity, negative = cytotoxicity [16] -0.126% [at 8.39 µM] | viability change, negative = cytotoxic [18] 10.8% [at 6.97 µM] | activation [19] -0.69% [at 6.97 µM]

O=C(Nc1cccc(C2=NCCN2)c1)Nc1cccc(C2=NCCN2)c1
inactive: outcome [2] | outcome [3] | outcome [20] | Potency [5] | outcome [7] | outcome [10] | outcome [12] | outcome [13] | outcome [14] | outcome [15] | activity, negative = cytotoxicity [16] 4.97% [at 19 µM] | viability change, negative = cytotoxic [18] 3.95% [at 15.8 µM] | activation [19] -8.47% [at 15.8 µM]

From PubChem BioAssay (Tox21)
